From PubChem BioAssay (NCATS)
Records with an inconclusive call do not appear. Unmarked numbers belong to inactive results. Calls come from the whole dose curve; as a rule, active = well fitted cell-killing curve with a large enough effect; inconclusive = small, poorly fitted or top-dose-only effect; inactive = no such curve, though single readings can be large or run the other way.

Experiment: qHTS of pediatric cancer cell lines to identify multiple opportunities for drug repurposing: Primary screen for Rh41 cells (AID 1347108);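 note: luminescence drop marks cytotoxic hits; nearly all actives have a fitted effect of over 70% in size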
Settings: Rh41 rhabdomyosarcoma viability, CellTiter-Glo luminescence, 48 h; series mostly up to 46 µM; activity change, negative = cytotoxic: at the top concentration
How it was run: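 Primary screen of approved and investigational compounds on cells in growth media at 37 degrees C, 5% CO2. MIPE set at 11-point and NPC set at 8-point dilutions; viability scored by ATP-based luminescence at 48 hours.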

Compound	activity change, negative = cytotoxic
C[C@H](O)C(=O)Nc1c(I)c(C(=O)NC(CO)CO)c(I)c(C(=O)NC(CO)CO)c1I	34.5%
CC1(C)O[C@@H]2C[C@H]3[C@@H]4C[C@H](F)C5=CC(=O)C=C[C@]5(C)[C@H]4[C@@H](O)C[C@]3(C)[C@]2(C(=O)CO)O1	-6.02%
O=C(Nc1ccc(Cl)c(Cl)c1)C1CC1	16.8%
CC(Cc1ccccc1)(NC(=O)CN)c1ccccc1 (stereo not drawn)	26.3%
CCOc1ccc(NC(=O)CC(C)O)cc1 (stereo not drawn)	-3.7%
CCCC(=O)Nc1ccc(OCC(O)CNC(C)C)c(C(C)=O)c1 (stereo not drawn)	8.64%
N[C@@H](CCC(=O)N[C@@H](CS)C(=O)NCC(=O)O)C(=O)O	8.93% [at 16.1 µM]
CCCCCCCCCCCCCCNCCO	20.3%
